PubChem BioAssay (Tox21)
“And” between values parts separate entries of the source, which are not always exact repeats. Equal entries are not always repeated. Results filed as inconclusive are left out. More than one record can exist for a structure, and the calls need not agree. The source made the active and inactive calls. Unless noted, the call rests on the fitted dose curve; in most records, active means well fitted curve in the direction sought with a large enough effect in the repeat runs; inconclusive means weak or mixed curves; inactive means no such curve, though single readings can be large; an effect the other way counts as inactive or inconclusive.

How the values were obtained:
[1] = qHTS assay to identify small molecule agonists of H2AX - cell viability counter screen (AID 1224847; calls by dose curve; further: top concentration of the series differs between compounds; nearly all actives have a fitted effect of over 30% in size)
Procedure, shortened: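 Read-out: CellTiter-Glo luminescence, 30 min RT. Cells: wild-type CHO-K1, 1000/well, 10% FBS, plated overnight at 37C. Treatment: 15 concentrations, 3 hr, 37C, 0.76% DMSO.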

[2] = qHTS assay to identify small molecule agonists of the estrogen related receptor (ERR) signaling pathway from Tox21 library (AID 1224849; calls by dose curve; further: nearly all actives have a fitted effect of over 15% in size); details: ERR reporter cell line, ONE-Glo luciferase, 18 h
Procedure, shortened: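 Cells carrying the ERR reporter were plated and allowed to settle for 6 h, exposed to library compounds for 18 h at 37 C, then lysed with ONE-Glo and luminescence measured.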

[3] = qHTS RealTime-Glo MT Cell Viability Assay in HepG2 cells - 24 hour (AID 1224867); further: nearly all actives have a fitted effect of over 50% in size
Procedure, shortened: (§1)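 HepG2 cells (600/well) were dispensed with RealTime-Glo reagents, incubated 5 h at 37 °C, then treated with compounds in DMSO for up to 40 h. Nonlytic NanoLuc luminescence reflecting viable cells was read at each stated time point.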

[4] = qHTS RealTime-Glo MT Cell Viability Assay in HEK293 cells - 32 hour (AID 1224868); further: nearly all actives have a fitted effect of over 50% in size; further: potency means the concentration at half of the fitted maximal effect
Procedure, shortened: (§2)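 HEK293 cells seeded with NanoLuc/prosubstrate reagent, rested 5 h at 37 C, then dosed and kept at 37 C up to 40 h. Nonlytic real-time luminescence from viable cells read at 0, 8, 16, 24, 32 and 40 h.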

[5] = A CellTox Green Cytotoxicity Assay to monitor cytotoxicity in HEK293 cells - 0 hour (AID 1224869); further: nearly all actives have a fitted effect of over 50% in size
Procedure, shortened: (§3)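 Cells (HEK293, 600/well) and dye reagent are dispensed together. After 5 h at 37 C, 23 nL compound is pinned in. Plates stay at 37 C for 40 h with fluorescence read at 0h, 8h, 16h, 24h, 32h and 40h.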

[6] = qHTS RealTime-Glo MT Cell Viability Assay in HepG2 cells - 40 hour (AID 1224870); further: nearly all actives have a fitted effect of over 50% in size
Procedure, shortened: (§4)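 HepG2 cells (600/well) mixed with RealTime-Glo MT reagent, settled 5 h at 37 C/5% CO2 before compound addition. Nonlytic NanoLuc luminescence from viable-cell prosubstrate reduction read repeatedly during 40 h treatment at 37 C.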

[7] = A CellTox Green Cytotoxicity Assay to monitor cytotoxicity in HEK293 cells - 40 hour (AID 1224871); further: nearly all actives have a fitted effect of over 45% in size
Procedure, shortened: as §3

[8] = qHTS RealTime-Glo MT Cell Viability Assay in HEK293 cells - 16 hour (AID 1224872); further: nearly all actives have a fitted effect of over 50% in size; further: potency means the concentration at half of the fitted maximal effect
Procedure, shortened: as §2

[9] = qHTS RealTime-Glo MT Cell Viability Assay in HEK293 cells - 40 hour (AID 1224874); details: RealTime-Glo luminescence; max response: stronger effect = lower value; further: nearly all actives have a fitted effect of over 50% in size
Procedure, shortened: (§5)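 Real-time viability in HEK293: signal arises when living cells convert a prosubstrate for NanoLuc in the medium, so luminescence tracks viable cell number. Compound (23 nL, DMSO) added 5 h post-seeding; kinetic reads at 0–40 h, 37 C.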

[10] = A CellTox Green Cytotoxicity Assay to monitor cytotoxicity in HEK293 cells - 24 hour (AID 1224875); further: nearly all actives have a fitted effect of over 45% in size
Procedure, shortened: as §3

[11] = qHTS RealTime-Glo MT Cell Viability Assay in HepG2 cells - 32 hour (AID 1224877); further: nearly all actives have a fitted effect of over 55% in size
Procedure, shortened: as §1

[12] = A CellTox Green Cytotoxicity Assay to monitor cytotoxicity in HepG2 cells - 24 hour (AID 1224878); further: nearly all actives have a fitted effect of over 45% in size
Procedure, shortened: (§6)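 Cells and non-lytic dye reagent are dispensed together (600 HepG2 cells/well) and incubated 5 h before DMSO compound transfer. Kinetic fluorescence is then recorded in the same wells during 40 h at 37 C.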

[13] = A CellTox Green Cytotoxicity Assay to monitor cytotoxicity in HepG2 cells - 40 hour (AID 1224879); further: nearly all actives have a fitted effect of over 40% in size
Procedure, shortened: as §6

[14] = qHTS RealTime-Glo MT Cell Viability Assay in HEK293 cells - 0 hour (AID 1224880); further: nearly all actives have a fitted effect of over 45% in size; further: potency means the concentration at half of the fitted maximal effect
Procedure, shortened: as §5

[15] = A CellTox Green Cytotoxicity Assay to monitor cytotoxicity in HEK293 cells - 32 hour (AID 1224881); further: nearly all actives have a fitted effect of over 40% in size
Procedure, shortened: as §3

[16] = A CellTox Green Cytotoxicity Assay to monitor cytotoxicity in HepG2 cells - 0 hour (AID 1224882); further: nearly all actives have a fitted effect of over 35% in size
Procedure, shortened: as §6

[17] = A CellTox Green Cytotoxicity Assay to monitor cytotoxicity in HepG2 cells - 32 hour (AID 1224883); further: nearly all actives have a fitted effect of over 50% in size
Procedure, shortened: as §6

[18] = A CellTox Green Cytotoxicity Assay to monitor cytotoxicity in HEK293 cells - 8 hour (AID 1224884); further: nearly all actives have a fitted effect of over 35% in size
Procedure, shortened: as §3

[19] = A CellTox Green Cytotoxicity Assay to monitor cytotoxicity in HepG2 cells - 16 hour (AID 1224876); further: nearly all actives have a fitted effect of over 45% in size
Procedure, shortened: as §6

[20] = qHTS RealTime-Glo MT Cell Viability Assay in HepG2 cells - 8 hour (AID 1224873); further: nearly all actives have a fitted effect of over 55% in size
Procedure, shortened: as §4
On the % scale 0 is the no-effect control and ±100 the full control effect.

N[C@@H](Cc1cc(I)c(Oc2cc(I)c(O)c(I)c2)c(I)c1)C(=O)O
inactive: Potency [1] | activity change, positive = activation ([2]; at 42.5 µM (top of the series)) -1.09% and 0.396% | outcome [3] | Potency [4] | outcome [5] | outcome [6] | Potency [7] | Potency [8] | max response [9] 12.3% and 0.808% | Potency [10] | outcome [11] | Potency [12] | Potency [13] | Potency [14] | Potency [15] | outcome [16] | Potency [17] | outcome [18]

CSCCC=O
inactive: Potency [1] | activity change, positive = activation ([2]; at 92.4 µM (top of the series)) 9.1% and 4.08% | outcome [3] | Potency [4] | outcome [5] | outcome [6] | Potency [7] | Potency [8] | Potency [10] | Potency [19] | outcome [11] | Potency [12] | Potency [13] | Potency [14] | Potency [15] | outcome [16] | Potency [17] | outcome [18]

O=C(Oc1ccccc1)c1ccccc1
inactive: Potency [1] | activity change, positive = activation ([2]; at 92.4 µM (top of the series)) 4.89% and 5.21% | outcome [3] | Potency [4] | outcome [5] | outcome [6] | Potency [7] | Potency [8] | outcome [20] | max response [9] -9.85% and 1.19% | Potency [10] | Potency [19] | outcome [11] | Potency [12] | Potency [13] | Potency [14] | outcome [16] | Potency [17] | outcome [18]

Nc1cc([N+](=O)[O-])ccc1O
inactive: Potency [1] | activity change, positive = activation ([2]; at 92.4 µM (top of the series)) -4.29% and 0.807% | outcome [3] | Potency [4] | outcome [5] | outcome [6] | Potency [7] | Potency [8] | outcome [20] | Potency [10] | Potency [19] | outcome [11] | Potency [12] | Potency [13] | Potency [14] | Potency [15] | outcome [16] | Potency [17] | outcome [18]

Fc1ccc(Br)cc1
inactive: Potency [1] | activity change, positive = activation ([2]; at 92.4 µM (top of the series)) -0.613% and 3.34% | outcome [3] | Potency [4] | outcome [5] | outcome [6] | Potency [7] | Potency [8] | outcome [20] | max response [9] 11.6% and 0.497% | Potency [10] | outcome [11] | Potency [12] | Potency [13] | Potency [14] | Potency [15] | outcome [16] | Potency [17] | outcome [18]

CC(C)(N)CO
inactive: Potency [1] | activity change, positive = activation ([2]; at 92.4 µM (top of the series)) 3.88% and 1.99% | outcome [3] | Potency [4] | outcome [5] | Potency [7] | Potency [8] | outcome [20] | Potency [10] | outcome [11] | Potency [12] | Potency [13] | Potency [14] | outcome [16] | Potency [17] | outcome [18]

CCCCC(CC)COC(=O)C(C#N)=C(c1ccccc1)c1ccccc1 (centres undefined)
inactive: Potency [1] | activity change, positive = activation ([2]; at 42.5 µM (top of the series)) -38.1% | activity change, positive = activation ([2]; at 92.4 µM (top of the series)) -32.9% | outcome [3] | Potency [4] | outcome [5] | outcome [6] | Potency [7] | Potency [8] | outcome [20] | max response [9] -27.4% | Potency [10] | Potency [19] | outcome [11] | Potency [12] | Potency [13] | Potency [14] | outcome [16] | Potency [17] | outcome [18]

C[Si](O[Si](C)(C)C)O[Si](C)(C)C
inactive: Potency [1] | outcome [3] | Potency [4] | outcome [5] | outcome [6] | Potency [7] | Potency [8] | outcome [20] | max response [9] 1.67% and 1.77% | Potency [10] | Potency [19] | outcome [11] | Potency [12] | Potency [13] | Potency [14] | Potency [15] | outcome [16] | Potency [17] | outcome [18]

C[C@H]1C[C@@H]2[C@H]([C@@H](O)C[C@@]3(C)[C@H]2CC[C@]3(O)C(=O)CO)[C@@]2(C)C=CC(=O)C=C12
active: Potency [14] 7.76 µM and 8.49 µM
inactive: Potency [1] | activity change, positive = activation ([2]; at 42.5 µM (top of the series)) -3.14% | activity change, positive = activation ([2]; at 92.4 µM (top of the series)) -13.3% | outcome [3] | Potency [4] | outcome [5] | Potency [7] | Potency [8] | outcome [20] | max response [9] -9.2% and -9.81% | Potency [10] | Potency [19] | outcome [11] | Potency [12] | Potency [13] | outcome [16] | Potency [17] | outcome [18]

COCCCOc1ccnc(CS(=O)c2nc3ccccc3[nH]2)c1C (centres undefined)
10.9 µM (active) and inactive: Potency [8]
inactive: Potency [1] | activity change, positive = activation ([2]; at 92.4 µM (top of the series)) -25.6% | outcome [3] | outcome [5] | outcome [6] | Potency [7] | outcome [20] | Potency [10] | outcome [11] | Potency [12] | Potency [13] | Potency [14] | Potency [15] | outcome [16] | Potency [17] | outcome [18]
9.74 µM (active) and inactive: Potency [4]

CCCCCCCCCCCCc1ccccc1
inactive: Potency [1] | activity change, positive = activation ([2]; at 92.4 µM (top of the series)) 9.43% and 1.83% | outcome [3] | Potency [4] | outcome [5] | Potency [7] | Potency [8] | outcome [20] | max response [9] 7.72% and -4.38% | Potency [10] | outcome [11] | Potency [12] | Potency [13] | Potency [14] | outcome [16] | Potency [17] | outcome [18]

CCC(O)OC(O)CC (centres undefined)
inactive: Potency [1] | activity change, positive = activation ([2]; at 92.4 µM (top of the series)) 4% and 3.85% | outcome [3] | Potency [4] | outcome [5] | Potency [7] | Potency [8] | outcome [20] | Potency [10] | Potency [19] | outcome [11] | Potency [12] | Potency [13] | Potency [14] | outcome [16] | Potency [17] | outcome [18]
